Each structure is given as a SMILES string. Unmarked numbers belong to inactive results. Inconclusive results are not listed. Activity calls are given as the source filed them. Unless noted, calls follow the shape of the dose curve; as a rule, active = well fitted curve in the direction sought with a large enough effect in the repeat runs; inconclusive = weak or mixed curves; inactive = no such curve, though single readings can be large; an effect the other way counts as inactive or inconclusive.

Assay [1] is described as follows: qHTS assay to identify small molecule agonists of the TGF-beta/Smad signaling pathway (AID 1346859; active = well fitted activation curve with a large enough effect in the signal ratio in the repeat runs, not every such curve was filed as active; the % refers to the signal ratio; also: series mostly up to about 77 µM). In outline:
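Read-out: fluorescence at 460 and 530 nm (405 nm excitation) after a 2 hr room-temperature incubation with beta-lactamase FRET substrate. SBE-bla HEK 293T cells had been treated with test compounds for 5 hr at 37 C.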
(In qHTS, concentration-response curves come from the screen itself.)

For assay [2], the target named is Thyrotropin-releasing hormone receptor (Homo sapiens) (UniProt P34981). Briefly: qHTS assay to identify small molecule antagonists of the thyrotropin-releasing hormone receptor (TRHR) signaling pathway (AID 1346877; active = well fitted inhibition curve with a large enough effect in the repeat runs, not every such curve was filed as active; also: series mostly up to about 51 µM). In outline:
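Antagonist mode: after a 5 min room-temperature compound exposure, cells were stimulated with 1 nM (final) TRH. Dye-loaded TRHR-HEK293 cells were used, and calcium-dependent fluorescence was followed for 3 min, with 15-point titrations run in triplicate.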

The target is the same in assay [3]. In words: qHTS assay to identify small molecule agonists of the thyrotropin-releasing hormone receptor (TRHR) signaling pathway (AID 1346891; calls by dose curve;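 also: HEK293 cells expressing TRHR with calcium dye readout; series mostly up to about 58 µM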). In outline: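 HEK293/TRHR cells, 1500 per well, 18 h 37 °C; Ca dye 2 h 37 °C; pin-tool compound addition (agonist mode); kinetic fluorescence 3 min, 1 s reads; 15 concentrations, triplicate.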
Assay [4] can be described thus: Human pregnane X receptor (PXR) small molecule agonists, qHTS cell viability counter screen (AID 1346977). Also: nearly all actives have a fitted effect of over 50% in size. An outline of the steps: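 Fluorescence read-out (CellTiter-Fluor) of viability in PXR-Luc HepG2 cells, multiplexed with the luciferase agonist read. Compounds in DMSO added after 5hr plating; 24hr total exposure at 37C, 5% CO2.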
A short description of assay [5]: Caspase-3/7 induction in HepG2 cells by small molecules, qHTS assay (AID 1346978). Also: nearly all actives have a fitted effect of over 15% in size. In outline:
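Wild-type HepG2 cells (2,000/well) were settled 5 h at 37 C, 5% CO2, then exposed to compounds in DMSO for 17 h. Caspase-3/7 activity was read by luminescence 30 min after adding Caspase-Glo 3/7 reagent at room temperature.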

Assay [6] is described as follows: Caspase-3/7 induction in CHO-K1 cells by small molecules, qHTS assay (AID 1346980). Also: nearly all actives have a fitted effect of over 15% in size. In outline: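 Wild-type cells were seeded at 1,500 per well and settled 5 hr at 37 C, 5% CO2, then exposed to DMSO-dissolved compounds for 17 hr. Caspase-Glo 3/7 reagent was added, and luminescence was read after 30min at room temperature.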
Assay [7] can be described thus: Caspase-3/7 induction in HepG2 cells by small molecules, qHTS cell viability counter screen (AID 1346981). Also: series mostly up to about 92 µM; nearly all actives have a fitted effect of over 30% in size. An outline of the steps: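 CellTiter-Fluor fluorescence measured viability in the same wells used for Caspase-Glo 3/7. HepG2 (wild type) at 2,000 cells/well were pre-incubated 5 hr, dosed, and given reagent at 16 hr, with 1 hr further at 37C.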
For assay [8], the target named is Nuclear receptor subfamily 1 group I member 2 (Rattus norvegicus) (UniProt Q9R1A7). In words: Rat pregnane X receptor (rPXR) activation by small molecules, qHTS assay (AID 1346983). Also: nearly all actives have a fitted effect of over 20% in size. The note with it: rPXR luciferase reporter cells, One-Glo luminescence, 24 h; max activation: active compounds read high. An outline of the steps: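 Cell-based rPXR luciferase reporter assay, 2,000 cells per well, rested 5hr at 37 C before compound addition in DMSO, then 24 hr at 37 C. One-Glo reagent was added and luminescence read after 30 min at room temperature.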

In assay [9] the target is Voltage-gated inwardly rectifying potassium channel KCNH2 (Homo sapiens) (UniProt Q12809). Briefly: Human Ether-a-go-go-Related Gene (hERG) channel small molecule antagonists: fluorescence cell-based qHTS assay (AID 1671200).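 Also: hERG-expressing U2OS cells given a thallium stimulus after FluxOR II dye loading; series mostly up to about 77 µM; nearly all actives have a fitted effect of over 50% in size.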 An outline of the steps: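 Read-out: thallium influx as a surrogate for potassium, tracked as fluorescence (480 nm ex/540 nm em) every second for 2 min after Stimulus Buffer addition in dye-loaded hERG-U2OS cells.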

A short description of assay [10]: Caspase-3/7 induction in CHO-K1 cells by small molecules, qHTS cell viability counter screen (AID 1346979). Also: nearly all actives have a fitted effect of over 35% in size. In outline: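 CHO-K1 wt, 1,500 cells/well; 5hr pre-incubation 37C/5% CO2; compound pin transfer (DMSO); 16hr exposure; CellTiter-Fluor added, 1hr, fluorescence read.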
Assay [11] concerns the target Nuclear receptor subfamily 1 group I member 2 (Homo sapiens) (UniProt O75469). Briefly: Human pregnane X receptor (PXR) small molecule agonists, qHTS assay (AID 1346982). Also: nearly all actives have a fitted effect of over 35% in size. Also: potency is read from the fitted curve at half-maximal effect. In outline: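 Agonist mode: luminescence from ONE-Glo after 24 h compound exposure at 37C in HepG2 cells carrying hPXR-responsive CYP3A4 luciferase, plated in charcoal-stripped serum medium 5 h beforehand.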

The target is the same in assay [12]. In words: CYP3A4 induction through human pregnane X receptor (PXR) by small molecules, qHTS assay (AID 1346984). Also: nearly all actives have a fitted effect of over 40% in size. In outline:
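Read-out is luminescence after One-Glo addition, following a 3 hr, 37C incubation with Luciferin-IPA CYP3A4 substrate (3uM final). Before that, compounds were on DPX-2 cells (HepG2 co-transfected with PXR element plus CYP3A4-promoter luciferase) for 24 hr at 37C.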

Assay [13] has the same target. Briefly: Human pregnane X receptor (PXR) activation by small molecules, qHTS assay (AID 1346985). Also: nearly all actives have a fitted effect of over 40% in size. In outline: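 DPX-2 cells (HepG2 co-transfected with a PXR response element and a CYP3A4-promoter luciferase construct) were seeded at 2,000 per well, rested 5 hr at 37C, then exposed to DMSO-dissolved compounds for 24 hr. Activation was read as luciferase luminescence.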

Assay [14] concerns the target Cytochrome P450 2D6 (Homo sapiens) (UniProt P10635). In words: Cytochrome P450 Family 2 Subfamily D Member 6 (CYP2D6) small molecule antagonists: luciferase reporter qHTS assay (AID 1671196). Also: nearly all actives have a fitted effect of over 50% in size. Also: potency is read from the fitted curve at half-maximal effect. An outline of the steps: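 CYP2D6 activity was followed as luminescence from its luciferin product after a 1 h NADPH-driven reaction at room temperature. Enzyme-substrate mix and compound were pre-incubated for 10 min, and the signal was read 20 min after adding detection reagent.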
(A reporter such as luciferase makes a cellular process visible.)

Assay [15] addresses Cytochrome P450 2C19 (Homo sapiens) (UniProt P33261). In words: Cytochrome P450 Family 2 Subfamily C Member 19 (CYP2C19) small molecule antagonists: luciferase reporter qHTS assay (AID 1671197). Also: nearly all actives have a fitted effect of over 65% in size. Also: potency is read from the fitted curve at half-maximal effect. In outline: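 P450-Glo CYP2C19 system: enzyme-substrate mix with compound 10 min at room temperature, then NADPH regeneration solution, 1 h at 37C. Proluciferin-to-luciferin conversion detected by luminescence after 20 min with detection reagent; ketoconazole as positive control.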

In assay [16] the target is Cytochrome P450 2C9 (Homo sapiens) (UniProt P11712). Briefly: Cytochrome P450 Family 2 Subfamily C Member 9 (CYP2C9) small molecule antagonists: luciferase reporter qHTS assay (AID 1671198). Also: nearly all actives have a fitted effect of over 50% in size. Also: potency is read from the fitted curve at half-maximal effect. In outline: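 CYP2C9 activity was measured with a P450-Glo proluciferin substrate. Enzyme–substrate mix was held with compound for 10 min at room temperature, then NADPH regeneration solution was added for 1 h at 37C. Luciferin product was read as luminescence.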

Assay [17] deals with Cytochrome P450 1A2 (Homo sapiens) (UniProt P05177). Briefly: Cytochrome P450 Family 1 Subfamily A Member 2 (CYP1A2) small molecule antagonists: luciferase reporter qHTS assay (AID 1671199). Also: nearly all actives have a fitted effect of over 50% in size. Also: potency is read from the fitted curve at half-maximal effect. In outline:
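Luminescence from luciferin formed by CYP1A2 from a proluciferin substrate, read 20 min after detection reagent. Compound was pre-incubated 10 min with enzyme-substrate, and reaction started with NADPH regeneration solution for 1 h at room temperature; furafylline control.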

Assay [18] addresses Cytochrome P450 3A4 (Homo sapiens) (UniProt P08684). Briefly: Cytochrome P450 Family 3 Subfamily A Member 4 (CYP3A4) small molecule antagonists: luciferase reporter qHTS assay (AID 1671201). In outline:
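Luminescent readout (RLU) proportional to CYP3A4 activity, from luciferin generated off a proluciferin substrate. Enzyme–substrate mix plus compound 10 min at room temp, NADPH regeneration 1 h, detection reagent 20 min.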
% is scaled to controls: 0 for no effect and ±100 for the full control effect.

Sequence of Nuclear receptor subfamily 1 group I member 2 (Rattus norvegicus) (Q9R1A7 whole entry, looked up): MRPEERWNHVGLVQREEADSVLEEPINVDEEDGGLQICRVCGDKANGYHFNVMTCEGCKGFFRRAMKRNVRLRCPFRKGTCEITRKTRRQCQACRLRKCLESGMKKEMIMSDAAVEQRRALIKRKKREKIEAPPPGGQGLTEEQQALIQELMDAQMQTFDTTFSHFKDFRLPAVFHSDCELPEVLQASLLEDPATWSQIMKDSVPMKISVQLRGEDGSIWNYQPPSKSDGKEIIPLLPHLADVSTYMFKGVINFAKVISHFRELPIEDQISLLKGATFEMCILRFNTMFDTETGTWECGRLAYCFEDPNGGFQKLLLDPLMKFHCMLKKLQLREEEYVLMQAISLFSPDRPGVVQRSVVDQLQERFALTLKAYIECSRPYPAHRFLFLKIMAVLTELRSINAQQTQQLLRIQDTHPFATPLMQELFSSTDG
Sequence of Cytochrome P450 2C9 (Homo sapiens) (P11712 whole entry, looked up): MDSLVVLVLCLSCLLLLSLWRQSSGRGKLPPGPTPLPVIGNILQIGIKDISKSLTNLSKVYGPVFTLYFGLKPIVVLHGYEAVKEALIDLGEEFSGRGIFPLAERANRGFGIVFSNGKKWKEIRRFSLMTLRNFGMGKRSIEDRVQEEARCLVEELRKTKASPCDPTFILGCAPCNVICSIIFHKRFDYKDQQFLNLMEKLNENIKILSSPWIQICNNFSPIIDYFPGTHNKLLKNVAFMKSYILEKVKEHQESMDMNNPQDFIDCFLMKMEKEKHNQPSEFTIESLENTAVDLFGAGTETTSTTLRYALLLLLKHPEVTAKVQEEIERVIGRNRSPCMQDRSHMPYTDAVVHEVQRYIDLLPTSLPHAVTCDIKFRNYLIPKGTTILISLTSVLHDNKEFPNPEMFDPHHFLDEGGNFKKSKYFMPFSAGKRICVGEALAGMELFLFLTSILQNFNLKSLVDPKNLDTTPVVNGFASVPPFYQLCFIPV
Sequence of Cytochrome P450 2D6 (Homo sapiens) (P10635 whole entry, looked up): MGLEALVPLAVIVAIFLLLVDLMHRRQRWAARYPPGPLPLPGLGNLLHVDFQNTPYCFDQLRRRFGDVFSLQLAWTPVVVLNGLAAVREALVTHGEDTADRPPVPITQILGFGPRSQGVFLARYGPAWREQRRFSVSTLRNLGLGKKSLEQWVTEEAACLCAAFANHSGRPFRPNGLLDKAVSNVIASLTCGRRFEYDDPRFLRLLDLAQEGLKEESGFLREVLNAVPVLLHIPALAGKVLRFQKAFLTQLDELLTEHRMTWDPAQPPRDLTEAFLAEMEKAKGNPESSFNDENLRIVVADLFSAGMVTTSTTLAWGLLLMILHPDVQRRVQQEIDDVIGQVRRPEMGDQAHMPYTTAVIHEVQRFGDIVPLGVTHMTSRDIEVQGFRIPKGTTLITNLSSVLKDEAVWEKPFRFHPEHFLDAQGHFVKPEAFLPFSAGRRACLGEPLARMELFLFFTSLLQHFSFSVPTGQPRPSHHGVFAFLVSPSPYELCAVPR
Sequence of Thyrotropin-releasing hormone receptor (Homo sapiens) (P34981 whole entry, looked up): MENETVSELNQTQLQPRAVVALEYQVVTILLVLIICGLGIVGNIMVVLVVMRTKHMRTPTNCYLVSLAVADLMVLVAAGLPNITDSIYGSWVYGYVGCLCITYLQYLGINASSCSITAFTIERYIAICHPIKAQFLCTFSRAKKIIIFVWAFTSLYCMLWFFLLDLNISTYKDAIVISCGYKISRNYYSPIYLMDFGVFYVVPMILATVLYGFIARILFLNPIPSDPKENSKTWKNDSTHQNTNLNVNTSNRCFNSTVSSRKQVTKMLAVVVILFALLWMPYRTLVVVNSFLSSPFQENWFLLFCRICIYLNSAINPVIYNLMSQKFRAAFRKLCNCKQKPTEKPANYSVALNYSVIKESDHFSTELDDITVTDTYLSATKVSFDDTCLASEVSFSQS
Sequence of Cytochrome P450 1A2 (Homo sapiens) (P05177 whole entry, looked up): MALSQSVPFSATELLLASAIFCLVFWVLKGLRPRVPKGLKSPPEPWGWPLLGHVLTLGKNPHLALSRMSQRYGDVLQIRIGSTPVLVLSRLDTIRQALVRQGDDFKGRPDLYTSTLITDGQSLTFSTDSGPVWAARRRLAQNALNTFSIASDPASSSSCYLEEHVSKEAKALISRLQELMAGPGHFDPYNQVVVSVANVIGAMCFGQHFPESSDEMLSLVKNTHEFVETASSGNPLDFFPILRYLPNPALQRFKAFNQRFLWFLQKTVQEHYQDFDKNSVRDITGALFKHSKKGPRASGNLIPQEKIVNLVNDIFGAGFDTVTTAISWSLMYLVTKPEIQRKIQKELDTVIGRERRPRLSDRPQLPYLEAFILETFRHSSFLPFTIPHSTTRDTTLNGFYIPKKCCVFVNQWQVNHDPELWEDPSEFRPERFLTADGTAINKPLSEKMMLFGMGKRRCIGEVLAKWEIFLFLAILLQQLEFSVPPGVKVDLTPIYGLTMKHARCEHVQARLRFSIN
Sequence of Cytochrome P450 2C19 (Homo sapiens) (P33261 whole entry, looked up): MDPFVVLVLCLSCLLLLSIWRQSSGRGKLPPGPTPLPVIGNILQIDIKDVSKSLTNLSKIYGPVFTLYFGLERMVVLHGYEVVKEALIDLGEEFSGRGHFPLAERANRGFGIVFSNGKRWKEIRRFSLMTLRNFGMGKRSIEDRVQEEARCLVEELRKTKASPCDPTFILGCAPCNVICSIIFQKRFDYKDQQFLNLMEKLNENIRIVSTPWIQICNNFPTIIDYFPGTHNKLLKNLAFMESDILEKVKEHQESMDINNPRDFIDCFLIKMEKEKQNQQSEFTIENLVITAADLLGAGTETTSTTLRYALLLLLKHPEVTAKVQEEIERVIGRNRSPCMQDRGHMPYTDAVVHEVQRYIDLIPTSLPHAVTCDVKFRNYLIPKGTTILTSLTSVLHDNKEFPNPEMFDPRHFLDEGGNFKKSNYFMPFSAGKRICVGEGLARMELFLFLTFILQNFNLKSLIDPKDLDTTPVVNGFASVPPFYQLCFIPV
Sequence of Nuclear receptor subfamily 1 group I member 2 (Homo sapiens) (O75469 whole entry, looked up): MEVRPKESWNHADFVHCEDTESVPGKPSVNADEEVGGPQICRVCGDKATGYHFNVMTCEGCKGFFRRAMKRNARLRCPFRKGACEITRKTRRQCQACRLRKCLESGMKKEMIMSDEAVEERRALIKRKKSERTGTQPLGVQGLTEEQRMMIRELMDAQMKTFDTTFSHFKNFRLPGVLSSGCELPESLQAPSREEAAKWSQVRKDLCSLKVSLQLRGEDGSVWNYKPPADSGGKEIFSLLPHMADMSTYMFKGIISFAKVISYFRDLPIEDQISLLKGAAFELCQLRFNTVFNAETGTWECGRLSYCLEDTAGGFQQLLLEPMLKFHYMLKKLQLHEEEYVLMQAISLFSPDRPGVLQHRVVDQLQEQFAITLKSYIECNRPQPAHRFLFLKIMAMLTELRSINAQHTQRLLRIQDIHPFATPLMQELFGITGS
Sequence of Voltage-gated inwardly rectifying potassium channel KCNH2 (Homo sapiens) (Q12809 whole entry, looked up): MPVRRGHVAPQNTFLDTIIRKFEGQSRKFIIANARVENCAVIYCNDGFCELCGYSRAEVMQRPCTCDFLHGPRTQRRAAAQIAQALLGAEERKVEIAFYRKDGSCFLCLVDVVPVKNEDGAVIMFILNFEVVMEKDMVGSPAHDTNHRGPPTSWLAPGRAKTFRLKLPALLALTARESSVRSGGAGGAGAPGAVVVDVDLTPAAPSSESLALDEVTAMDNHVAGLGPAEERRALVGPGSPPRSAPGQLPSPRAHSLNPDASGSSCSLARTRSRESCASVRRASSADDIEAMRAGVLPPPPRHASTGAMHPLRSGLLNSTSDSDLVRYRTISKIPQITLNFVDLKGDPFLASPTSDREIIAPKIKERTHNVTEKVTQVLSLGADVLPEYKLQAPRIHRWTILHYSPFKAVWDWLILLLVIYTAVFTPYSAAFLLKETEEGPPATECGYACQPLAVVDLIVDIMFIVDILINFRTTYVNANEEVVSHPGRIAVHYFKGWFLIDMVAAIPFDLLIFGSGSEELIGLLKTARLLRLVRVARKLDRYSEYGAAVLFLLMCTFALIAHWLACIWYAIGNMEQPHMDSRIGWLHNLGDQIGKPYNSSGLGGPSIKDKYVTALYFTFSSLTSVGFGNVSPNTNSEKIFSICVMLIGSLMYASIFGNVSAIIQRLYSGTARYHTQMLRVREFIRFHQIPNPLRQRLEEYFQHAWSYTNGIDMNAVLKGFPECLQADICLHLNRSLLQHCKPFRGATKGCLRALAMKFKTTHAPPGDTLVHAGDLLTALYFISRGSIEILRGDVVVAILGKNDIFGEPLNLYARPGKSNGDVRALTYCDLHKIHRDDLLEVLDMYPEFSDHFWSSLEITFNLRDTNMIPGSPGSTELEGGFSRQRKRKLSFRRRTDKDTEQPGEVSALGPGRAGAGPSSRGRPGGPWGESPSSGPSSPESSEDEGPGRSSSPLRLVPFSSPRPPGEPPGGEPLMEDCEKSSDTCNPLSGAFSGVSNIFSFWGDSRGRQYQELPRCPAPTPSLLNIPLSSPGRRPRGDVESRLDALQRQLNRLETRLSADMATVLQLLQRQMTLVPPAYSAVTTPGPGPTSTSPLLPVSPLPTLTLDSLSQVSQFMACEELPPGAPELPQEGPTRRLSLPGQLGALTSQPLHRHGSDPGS
Sequence of Cytochrome P450 3A4 (Homo sapiens) (P08684 whole entry, looked up): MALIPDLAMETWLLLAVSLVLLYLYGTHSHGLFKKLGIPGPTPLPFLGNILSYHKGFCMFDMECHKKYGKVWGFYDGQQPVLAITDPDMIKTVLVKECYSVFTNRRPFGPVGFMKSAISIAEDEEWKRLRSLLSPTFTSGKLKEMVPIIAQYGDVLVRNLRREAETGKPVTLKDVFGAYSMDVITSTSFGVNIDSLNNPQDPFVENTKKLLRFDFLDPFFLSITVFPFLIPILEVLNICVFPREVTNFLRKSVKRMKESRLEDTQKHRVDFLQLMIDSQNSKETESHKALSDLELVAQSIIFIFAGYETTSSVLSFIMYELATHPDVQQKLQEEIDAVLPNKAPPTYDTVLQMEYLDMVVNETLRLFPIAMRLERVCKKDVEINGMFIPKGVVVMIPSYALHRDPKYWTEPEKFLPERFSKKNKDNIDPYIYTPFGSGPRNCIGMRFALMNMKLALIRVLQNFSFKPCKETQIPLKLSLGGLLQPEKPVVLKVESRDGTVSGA

For `CC(C)(Sc1cc(C(C)(C)C)c(O)c(C(C)(C)C)c1)Sc1cc(C(C)(C)C)c(O)c(C(C)(C)C)c1`, the molecule was classed as inactive in [1], in [2], in assay [4], in assay [5], in assay [6] and in assay [7]. The Potency result in assay [3] and in assay [9] was “inactive” each time. In [8], the max activation was -1.55%.
As for `C[n+]1ccccc1/C=N/O`, the result in [1], in assay [2], in assay [4], in [5], in assay [7] and in [12] was inactive. Moreover, the call in [13] was inactive. The Potency result in [3], in assay [10], in [11], in assay [14], in [15] and in assay [16] was “inactive” each time. For the same molecule, the Potency result in assay [17] and in assay [9] was “inactive” in each case. Moreover, the max activation in assay [8] was -0.461%.
Regarding `CC(C)(C)C(=O)CCc1ccc(Cl)cc1`, the molecule was called inactive in [1], in assay [2], in assay [4], in assay [5], in [6] and in [7]. Further, the Potency result in [3], in assay [11], in assay [14], in [9] and in [18] was “inactive” each time. Also, the figures for the Potency in assay [15] and in [17] were 7.1 µM (active) and 22.4 µM (active), respectively.
Turning to `O=C(O)/C=C(\CC(=O)O)C(=O)O`, the molecule was classed as inactive in assay [1], in assay [2], in [4] and in [5]. For the same molecule, the Potency result in assay [3], in assay [10], in assay [14], in assay [15], in assay [16] and in [18] was “inactive” each time.
With `CCCCCCCCCCCBr`, the outcome in [1], in assay [2], in assay [4], in assay [5], in assay [6] and in [7] was inactive. Moreover, the Potency entry in assay [3], in assay [11], in assay [14], in [15], in assay [16] and in assay [17] was “inactive” throughout. For the same molecule, the Potency entry in assay [9] and in assay [18] was “inactive” each time.
For the molecule `COc1cc2nc(N3CCN(C(=O)C4CCCO4)CC3)nc(N)c2cc1OC` (stereo not given), the call in assay [1], in assay [2], in assay [4], in [5], in assay [7] and in assay [13] was inactive. The Potency entry in [3], in [10], in assay [16] and in assay [17] was “inactive” in each case. Also, in [8], the max activation was 0.468%.
As to `COC(=O)c1c(C)cc(O)c(C)c1O`, the molecule was called inactive in assay [1], in assay [2], in assay [4], in [5], in assay [6] and in [7]. Also, the Potency entry in assay [3] and in [9] was “inactive” in each case. Also, the Potency in [11] is 61.1 µM (active); in assay [14], 31.7 µM (active); in assay [15], 7.96 µM (active); in assay [17], 0.252 µM (active).
In the case of `C[C@@H](CN1CC(=O)NC(=O)C1)N1CC(=O)NC(=O)C1`, the molecule was called inactive in [1], in [2], in assay [4], in assay [5], in assay [7] and in [12]. Moreover, the result in assay [13] was inactive. The Potency entry in assay [3], in [10], in assay [11], in [14], in assay [15] and in [16] was “inactive” throughout. Moreover, the Potency result in assay [17], in assay [9] and in assay [18] was “inactive” throughout. Further, the max activation in [8] was -0.624%.
As to `CN(C)CCc1c[nH]c2ccc(CS(=O)(=O)N3CCCC3)cc12`, the molecule was called inactive in [1], in assay [2], in [4], in [5], in assay [7] and in [12]. The molecule was classed as inactive in [13]. Besides, the Potency result in assay [3], in [10], in assay [11], in [15], in assay [16] and in [17] was “inactive” throughout. For the same molecule, the Potency result in assay [9] is “inactive”. Further, the max activation in assay [8] was -1.76%.
As for `Clc1cc(Cl)c(Cl)c(Cl)c1Cl`, the call in assay [1], in assay [2], in assay [4], in [5] and in assay [6] was inactive. In addition, the Potency entry in [3], in assay [11], in assay [14], in assay [15], in [16] and in assay [17] was “inactive” throughout.
Turning to `CN(C)c1cc(NC(=O)CNC(C)(C)C)c(O)c2c1C[C@H]1C[C@H]3[C@H](N(C)C)C(=O)C(C(N)=O)=C(O)[C@@]3(O)C(=O)C1=C2O`, the outcome in [1], in [2], in assay [4], in assay [5] and in assay [7] was inactive. Further, the Potency result in [3], in assay [10], in assay [11], in [9] and in assay [18] was “inactive” in each case. In [15], the Potency was 21.9 µM (active).
For the molecule `C=C(C)C(=O)OCCOC1CC2CC1C1C=CCC21` (stereo not given), the call in [1], in assay [2], in assay [4], in assay [5] and in assay [6] was inactive. Further, the Potency result in assay [3], in [14] and in assay [18] was “inactive” throughout. The values for the Potency in assay [15], in assay [16] and in [17] were 30.3 µM (active), 42.9 µM (active) and 42.9 µM (active), respectively.

Values taken from PubChem BioAssay (Tox21).
